Most compounds without a hit are left out; they make up all but 3.5% or so of the library.
Pf apPOL block: Pf-apPOL DNA polymerase inhibition. Recombinant Pf-apPOL, molecular beacon fluorescence, 1.5 h. inhibition, % at 10 µM. hit rate 0.25% among 210,000. AID 1794808
mHTT-CaM PPI inh: disrupts binding of mutant huntingtin to calmodulin; P42858; AlphaScreen His-mHTT/GST-CaM binding, luminescence; inhibition, % at 15 µM; hit rate 3.6% among 190,000;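 note: 0% = both proteins with DMSO and 100% = one protein alone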
Active calls of the source: *; . = no result given; ! = not active in a repeat. Cut-off read from the data, not from the text of the source: active = inhibition above about 50%; inactive = the rest.

SMILES | Pf apPOL block | mHTT-CaM PPI inh
O=C(c1cnccn1)N1CCCC(c2cc(-c3ccccc3)n[nH]2)C1 (centres undefined) | -10.1 | -1.5
O=S(=O)(NC1CC1)c1ccc2oc3cc(-n4cnnn4)ccc3c2c1 | . | 10.6
O=C1NN(c2ccc(Cl)c(Cl)c2)C(=O)/C1=C/c1ccc(-c2ccc3c(c2)COC3=O)o1 | 55.7* | 60.0*
CCc1ccccc1N1CCN(C(=O)c2ccccc2)C(C)C1=O (centres undefined) | -7.1 | -3.3
COc1cc(-c2ccc(SC3CCCC3)nn2)cc(OC)c1OC | -27.7 | 1.2
N#Cc1c(C(F)(F)F)cc(-c2cccs2)nc1SCC(=O)Nc1ccccc1 | 12.2 | -13.0
COc1ccc(S(=O)(=O)n2nnc3ccccc32)c(C)c1 | 18.7 | -2.0
O=C(OCc1cc(-c2ccc3c(c2)OCCO3)on1)c1cc(-c2ccco2)n[nH]1 | 67.0* | 69.3*
Cc1cc(C)c(NC(=O)C2C3CCC4C(CCC32)C4(Cl)Cl)c(C)c1 (centres undefined) | 2.5 | 1.6
CCc1nnc(NC(=O)c2cc(OC)c(OC)c(OC)c2)s1 | 0.6 | 1.0
Cc1cccc(Sc2nccnc2N2CCCC(C(=O)Nc3cccc(F)c3)C2)c1 (centres undefined) | -2.4 | 2.0
COc1ccc(-c2nnc(N3CCC(C(=O)NCc4ccc(C)c(C)c4)CC3)o2)cc1 | -1.0 | -2.9
COc1ccc2c(c1)NC1(CCN(C(=O)COc3cccc(C)c3)CC1)c1cccn1-2 | -8.8 | 84.9*
COCc1nn(C)c2c1CN(C(=O)c1cccc3[nH]ccc13)CC2 | -4.2 | 15.2
O=C(O)c1cc([N+](=O)[O-])ccc1Sc1ccc(Cl)cc1 | -4.4 | 4.5
COc1ccc(C)cc1NC(=O)C1C2C=CC(C2)C1C(=O)O (centres undefined) | -3.7 | 1.4
CCc1ccccc1NC(=O)C1CC(=O)N(CCc2c[nH]c3ccc(Cl)cc23)C1 (centres undefined) | -2.9 | 87.7*
Cc1ccc(N2CN(C(C)C)S(=O)(=O)c3cccnc32)cc1 | -3.0 | -13.6
O=C(NC1CCCCC1)c1ccccc1N(Cc1ccccc1)S(=O)(=O)c1ccccc1 | 6.4 | 5.0
Cc1c(C(=O)Nc2c3c(nn2-c2ccc([N+](=O)[O-])cc2)CSC3)cccc1[N+](=O)[O-] | -6.0 | 3.0
O=C(O)C1(c2ccc([N+](=O)[O-])cc2)CCCC1 | -2.3 | 94.5*
Oc1c(Cl)cc(Cl)cc1C=Nc1ccc(Cc2ccncc2)cc1 | -19.4 | .
Cc1ccc([N+](=O)[O-])c2c3c([nH]c12)C(=NCCO)CCC3 | 1.0 | 22.0
Cn1nc(C(=O)NCc2ccc(Cl)cc2)c2c1CCN(C(=O)c1ccccc1F)C2 | 14.2 | 43.4
Cc1ccc2nc(-c3cc(N=Cc4ccc([N+](=O)[O-])cc4)ccc3O)[nH]c2c1 | 0.6 | 55.0*
SMILES | Pf apPOL block | mHTT-CaM PPI inh
COc1cc(/C=C2\Sc3ccccc3C2=O)cc(I)c1O | -2.9 | 74.0*
COCCCNC(=O)C1CCN(C(=O)c2cccnc2-c2ccccc2C)CC1 | -6.1 | -5.8
CCc1c(C)nc2ccc(OC)cc2c1SCCC(=O)O | 2.8 | 3.0
COc1cc2c(c([N+](=O)[O-])c1)NC(C(C)C)C1CC=CC21 (centres undefined) | -5.8 | 97.0*
COc1cc(C)c(C)cc1S(=O)(=O)NCCc1csc(-c2ccc(F)cc2)n1 | -8.9 | 52.7*
N#C/C(=C\n1cccc1-c1ccc([N+](=O)[O-])cc1)c1nn(-c2ccccc2)c(N)c1C#N | 3.1 | 12.5
CC(=O)N(Cc1ccc2c(c1)OCO2)Cc1cc(-c2ccc(C)cc2C)on1 | -3.2 | 61.2*
CC(C)CCN1COc2ccc3c4c(oc3c2C1)C(=O)c1ccccc1C4=O | 12.5 | 73.6*
Cc1cc(NC(=O)CSc2nnc(C3COc4ccccc4O3)o2)no1 (centres undefined) | 5.0 | 72.1*
CN(C)c1ccc(C(=O)Nc2cc(-c3ccccn3)no2)cc1 | -14.5 | -5.0
CCS(=O)(=O)Nc1cccc(-c2ccc(=O)n(C)n2)c1 | 0.4 | -13.7
COc1ccc(Cl)cc1S(=O)(=O)NCCC12CC3CC(CC(C3)C1)C2 | -5.5 | -6.0
O=C(CCC1CCCC1)N1CCC(c2ccn3ncc(C(=O)N4CCCC4)c3c2)CC1 | -2.8 | 26.1
NC(=S)NNc1ccc(S(N)(=O)=O)cc1 | 8.7 | .
CN(C)c1ccc(Nc2c([N+](=O)[O-])cc([N+](=O)[O-])c3cccnc23)cc1 | -12.5 | 87.0*
Cc1ccc(-c2csc3c(=O)n(CC(=O)NCCCc4ccccc4)cnc23)cc1 | -1.0 | -2.9
COc1cccc(C2=NC3(CCNCC3)NC(c3cc(Br)ccc3O)C2)c1 (centres undefined) | -7.1 | 14.2
CCN1C(=O)Cc2ccccc2C1C(=O)NCc1ccc(C)o1 (centres undefined) | 7.4 | 36.1
Cc1cccc(-c2nc(C3CCN(S(=O)(=O)c4ccc(F)cc4F)CC3)no2)c1 | -13.4 | -5.2
COc1cccc(CNC(=O)N2CCC(C(=O)NCc3csc(C)n3)CC2)c1 | -7.3 | -12.3
O=C(OCc1cn([C@H]2CN(Cc3cccs3)[C@@H](c3ccc(Cl)cc3)C[C@@H]2O)nn1)c1ccccc1 | -6.2 | 100.2*
Cc1ccc(C2=NN(C(=O)c3ccccc3Cl)C(O)(C(F)(F)F)C2)cc1 (centres undefined) | 0.1 | -1.0
CCOc1cc(/C=C2\C(=O)NN(c3ccc(Cl)c(Cl)c3)C2=O)ccc1O | -2.3 | 27.0
CCC(=O)NC1CCc2[nH]c3ccc(C)cc3c2C1 (centres undefined) | -3.5 | 26.4
COCCn1c(SCc2nc(-c3cccs3)no2)nc2cc3c(cc2c1=O)OCO3 | 10.5 | 1.4
SMILES | Pf apPOL block | mHTT-CaM PPI inh
O=C(NC1CCCc2ccccc21)C1CCN(Cc2c[nH]c3ccccc23)CC1 (centres undefined) | -1.6 | 69.5*
O=S(=O)(N(Cc1ccccc1)[C@H](CO)Cc1ccccc1)N(Cc1ccccc1)[C@H](CO)Cc1ccccc1 | -1.5 | 0.5
O=C(NCc1ccco1)C1CCN(c2nnc3ccccn23)CC1 | -6.6 | 4.2
CC(C)C(=O)NC(c1ccc2c(c1)OCO2)c1cc(Cl)c2cccnc2c1O (centres undefined) | -7.6 | 62.0*
CCCCc1ccc(NC(=O)C23CCC(C)(C(=O)C2=O)C3(C)C)cc1 (centres undefined) | -5.4 | 1.0
O=C(NCCCn1ccnc1)c1ccc(Cl)cc1 | 2.1 | -3.5
C[C@@H](c1ccccc1)N1C[C@@H](COCc2ccccc2)Oc2cc(N3CC[C@H](O)C3)ccc2S1(=O)=O | -4.4 | 55.4*
Cc1ccc(NC(=O)N2CCCC(OCc3ccccc3C)C2)cc1 (centres undefined) | -0.3 | -7.3
Cn1nc(C(=O)NCc2ccccc2)c2c1CCN(C(=O)c1cccs1)C2 | -13.5 | 3.9
CCc1cccc(NC(=O)N2CCc3nc4cc[nH]n4c(=O)c3C2)c1 | -2.5 | 0.8
Cc1cccc(-n2nc(C)c3sc(N4CCCN(C(=O)C5CCCCC5)CC4)nc32)c1 | -0.5 | 67.8*
Brc1ccc(CNc2ccc3c(c2)ncn3-c2ccccc2)cc1 | 24.1 | 95.0*
O=C(Nc1cc(-c2cccs2)nn1CCO)C1c2ccccc2Oc2ccccc21 | -4.1 | 57.8*

High-throughput results from PubChem.
